Screens from PubChem BioAssay.
NPC1 prom act = activates the NPC1 promoter | Huh7 NPC1 promoter luciferase reporter, 24 h | Potency, µM (top dose mostly 9.22 µM), usual class: activators | 320,000 compounds, 2.4% hits | AID 485313; note: nearly all actives have a fitted effect of over 60% in size
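In 1536-well qHTS, Huh7 cells harboring an NPC1 promoter–luciferase construct received compound for 24 h; activation was quantified by luminescence following luciferase reagent addition.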
KinaseGlo FLuc = counter-screen: inhibitors of Kinase-Glo firefly luciferase; Potency, µM (highest dose often 38.3 µM), most hits filed as inhibitors; AID 1379; Kinase-Glo luciferase, ATP luminescence, 8 min; 200,000 compounds, 0.28% hits; note: nearly all actives have a fitted effect of over 60% in size
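Substrate mix (final 50 mM imidazole pH 7.2, 50 mM KCl, 7 mM MgCl2, 10 uM ATP, 0.01% Tween 20, 0.05% BSA) plus pin-tool compound, then Kinase-Glo detection mix; 8 min ambient, luminescence read.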
FLuc counter = inhibits or activates purified firefly luciferase, miR-21 counter-screen; purified FLuc, Km substrates, luminescence inhibition; 360,000 compounds, 6.9% hits; Potency, µM (series often up to 57.5 µM), most hits filed as inhibitors; note: nearly all actives have a fitted effect of over 55% in size
Target sequence (P08659 whole entry, looked up): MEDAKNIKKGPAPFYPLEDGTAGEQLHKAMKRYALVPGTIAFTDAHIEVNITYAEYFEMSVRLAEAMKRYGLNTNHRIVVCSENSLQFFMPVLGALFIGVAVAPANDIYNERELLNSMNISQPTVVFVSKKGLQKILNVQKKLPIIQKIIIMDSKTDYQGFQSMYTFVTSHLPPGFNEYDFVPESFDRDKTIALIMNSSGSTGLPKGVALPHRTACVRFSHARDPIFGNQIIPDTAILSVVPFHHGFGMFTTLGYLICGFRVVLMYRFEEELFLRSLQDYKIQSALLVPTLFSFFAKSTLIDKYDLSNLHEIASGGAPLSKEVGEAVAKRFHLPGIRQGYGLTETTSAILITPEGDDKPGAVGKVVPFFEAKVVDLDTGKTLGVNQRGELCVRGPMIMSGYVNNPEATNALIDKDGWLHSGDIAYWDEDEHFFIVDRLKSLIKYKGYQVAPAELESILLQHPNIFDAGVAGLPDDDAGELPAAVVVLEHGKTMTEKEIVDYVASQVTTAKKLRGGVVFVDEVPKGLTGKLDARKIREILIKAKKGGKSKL
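Purified P. pyralis luciferase (10nM final) with 10uM D-luciferin and 10uM ATP (Km levels) in 50mM Tris acetate pH 7.5, 10mM Mg acetate, 0.01% Tween-20, 0.05% BSA; qHTS 6-point titration, ~60 µM downward; luminescence read.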
Rab9 promoter act = Rab9 promoter activation | 320,000 compounds, 2.8% hits | AID 485297 | Potency, µM (series often up to 9.22 µM), most hits filed as activators | Huh7 Rab9 promoter-luciferase reporter, luminescence, 24 h; note: nearly all actives have a fitted effect of over 60% in size
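Quantitative HTS format; Huh7 Rab9-luciferase reporter cells (1500/well) receive compound 2 h post-plating, incubate 24 h at 37 °C, then get luciferase reagent for 10 min before luminescence reading.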
SMN2 splice up = increases expression of the SMN2 splice variant. 210,000 compounds, 2.8% hits. Potency, µM (highest dose often 46.1 µM), hits mostly activators. HEK293 SMN2-luciferase splicing reporter, luminescence, 30-36 h; note: nearly all actives have a fitted effect of over 55% in size
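HEK293 cells carry an SMN2 […]–luciferase reporter in which exon 7 inclusion puts luciferase in frame. Cells were plated 10-12 h before compound addition, then incubated 30-36 h at 37C. ONE-Glo luminescence was read; sodium butyrate at 4.5 mM final served as control.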
Numbers stand for hits; – = inactive; ? = inconclusive; · = no result given; [ ] = another dose, or the depositor's remark. In the library only some 7.3% were active in any assay of this set; here they are far more common. Calls come from the whole dose curve; as a rule, active = well fitted curve in the direction sought with a large enough effect; inconclusive = small, poorly fitted or top-dose-only effect, or another doubt; inactive = no such curve, though single readings can be large; an effect the other way counts as inactive or inconclusive.

SMILES | NPC1 prom act | KinaseGlo FLuc | FLuc counter | Rab9 promoter act | SMN2 splice up
COc1ccc(/C=N/NC(=O)c2nn(-c3ccccc3)c(=O)c3c(N)scc23)cc1 | – | – | 9.5µM | – | –
O=C(O)c1ccc(-c2nnc(-c3cccc(Br)c3)o2)cc1 | 1.4µM | · | 11µM | 1.6µM | ·
COc1ccc(C(=O)NCCc2ccccc2)cc1OC | ? | · | ? | 4µM | ·
Cc1ccc(CN2CCSc3ccc(C(=O)NCCc4ccccc4)cc32)cc1 | · | · | – | · | 13µM
Cc1ccc(/C(N)=N/OC(=O)CCCc2ccccc2)cc1 | – | · | ? | – | ·
O=C(CSc1nc2c(c(=O)[nH]1)CCC2)Nc1ccccc1C(F)(F)F | · | · | – | · | ·
O=C1c2ccccc2-c2n[nH]c3cccc1c23 | ? | – | · | – | –
Cn1c(Oc2ccc(F)cc2)nc2c1c(=O)n(Cc1ccccc1Cl)c(=O)n2C | · | · | – | · | –
O=C(CCC1CCCN(C(=O)c2ccco2)C1)NCc1ccccc1F (centres undefined) | – | · | – | – | ·
COc1ccc(/C=N/NC(=O)CCn2c3ccccc3c3ccccc32)cc1O | – | – | 11µM | – | –
Nc1ccc(O)c([N+](=O)[O-])c1 | – | · | – | – | –
Fc1ccccc1C1CCN(Cc2nc(CC3CC3)no2)C1 (centres undefined) | ? | · | 17µM | ? | ·
Cc1cccc(C)c1NC(=O)CNC(=O)c1ccc(COc2ccccc2)o1 | – | · | – | – | ·
CC(=O)Cc1nsc(NC(=O)c2ccc(-c3cccc(Cl)c3)o2)n1 | – | – | 11µM | – | –
COC(=O)c1ccc(C(=O)OC)c(NC(=O)c2cnn3c(C(F)F)cc(-c4ccccc4)nc23)c1 | · | · | – | · | ·
CCOC(=O)c1sc(=NC(=O)COc2ccccc2)n(C)c1C | ? | – | ? | 3.2µM | ?
CCOC(=O)c1sc(/N=C/c2c(O)ccc3ccccc23)cc1C | – | – | 19µM | – | –
Cc1nn(CC(=O)NCc2ccc(N(C)C)cc2)c(=O)c2nn(-c3ccccc3)c(C)c12 | · | · | – | · | ·
Cc1c(NC(=O)c2cccc(NC(=O)c3ccco3)c2)cccc1C(=O)O | – | – | 19µM | – | –
Cc1cc(Cl)ccc1OCC(=O)Nc1nc(-c2cccs2)cs1 | – | – | 23.9µM | – | –
CCc1nnc(NC(=O)c2ccncc2)s1 | – | – | – | – | –
O=C(Nc1ccccn1)c1ccc(Br)s1 | 1.8µM | · | 11µM | 4µM | ·
O=C(Nc1ccc(CN2CCOCC2)cc1)c1cc2ccccc2o1 | 1.6µM | – | 3.8µM | 0.63µM | 5.6µM
COc1cc(SC)ccc1C(=O)NNC(=O)c1cc(C)oc1C | 3.16µM | · | 1.9µM | 1.26µM | ·
Cc1nc(NC2CCCCC2)c2nc(-c3ccccc3)n(CCN3CCCCC3)c2n1 | · | – | · | · | –
SMILES | NPC1 prom act | KinaseGlo FLuc | FLuc counter | Rab9 promoter act | SMN2 splice up
O=C(O)[C@H]1[C@H](C(=O)O)[C@H](C(=O)O)C[C@@H]1C(=O)O | · | –[7.66 µM] | · | · | –[9.22 µM]
COc1cc(-c2noc(-c3ccc(N4CCN(C)CC4)c([N+](=O)[O-])c3)n2)cc(OC)c1OC | · | · | – | · | ·
COc1ccc(C)cc1NC(=O)c1ccc(NS(=O)(=O)c2cccs2)cc1 | – | · | – | – | ·
COc1ccc(N2C(S)=C(C#N)C(=O)NC23CCCCC3)cc1 | – | – | 27µM | – | ·
COc1cccc(N=Nc2ccc(O)c3ncccc23)c1 | – | · | 6.01µM | – | ·
CCn1cc(C(=O)N2CCN(c3cccc(Cl)c3)CC2)c(=O)c2cc(S(=O)(=O)N3CCCCC3)ccc21 | · | · | – | · | –
Cc1ccc(-n2ncc(C(=O)NC3CCN(Cc4ccccc4)CC3)c2C2CCN(C(=O)OC(C)(C)C)CC2)cc1C | · | · | – | · | ·
O=C(N/N=C/c1cccs1)c1ccc2ncccc2c1 | – | – | ? | – | –
Cc1cc(C)c2c(N=NN3CCCCC3)[nH]nc2n1 | – | – | 19µM | – | –
O=C(N/N=C/c1ccc([N+](=O)[O-])o1)c1cc2ccccc2o1 | – | · | – | – | ·
COc1cc(C(=O)Nc2cccc(-c3nc4cc(C)ccc4o3)c2C)cc(OC)c1OC | – | – | 0.953µM | – | –
COC(=O)c1cccn(CC(=O)c2ccc(Cl)cc2Cl)c1=O | – | – | 15µM | – | –
COc1cccc(C(=O)N/N=C(/c2ccccc2)c2ccccn2)c1 | – | – | 19µM | – | –
COc1ccc(N2C(=O)c3ccccc3NC2c2ccccc2O)cc1 (centres undefined) | 1.4µM | · | – | 1.3µM | ·
COc1cccc2c(Cl)c(CCCl)c(C)nc12 | – | – | 21µM | – | –
COC(=O)COc1ccc2cc(-c3ccccc3)c(=O)oc2c1 | – | · | 12µM | – | ·
Cc1ccc(C)c(NC(=O)CCCn2c(C)c3cnn(-c4ccccc4)c(=O)c3c2C)c1 | · | · | – | · | –
Cn1c(=O)n(C)c2cc(N3CCOCC3)c(NS(=O)(=O)c3ccc(F)cc3)cc21 | · | · | – | · | –
COc1cc(C(CC(=O)Nc2ccc(F)cc2F)N2Cc3ccccc3C2=O)cc(OC)c1OC (centres undefined) | · | · | – | · | ·
CC(C)(C)c1ccc(/C=N/OCC(=O)NCc2ccc(F)cc2)cc1 | – | – | 30µM | – | –
COc1cccc(N2CCN(C(=O)C3CCN(S(=O)(=O)c4cn(C)cn4)CC3)CC2)c1 | · | · | – | · | ·
O=C(NC(=S)Nc1ccccn1)c1ccco1 | 2.24µM | – | 21.3µM | 2µM | 10µM
Nc1ncnc2c1ncn2[C@@H]1O[C@H](COP(=O)(O)O)[C@@H](O)[C@@H]1O | · | 4µM | · | · | –
CCOc1ccc(-c2cc(CCCC(=O)NCCc3ccc(SC)cc3)no2)cc1 | · | · | 12µM | · | –
Cc1cccc(Cn2c(SCc3ccc(C(=O)NCc4ccccc4F)cc3)nc3cccnc32)c1 | · | · | – | · | ·
SMILES | NPC1 prom act | KinaseGlo FLuc | FLuc counter | Rab9 promoter act | SMN2 splice up
NCCNc1ncnc2ccc(Cl)cc12 | · | –[7.66 µM] | · | · | –[9.22 µM]
CCN(CC)CCCNC(=O)c1cc(-c2ccc3c(c2)OCO3)on1 | – | · | – | – | ·
Cc1ccc(OCC(=O)Nc2ccc3c(c2)OCCO3)cc1C | – | – | 16.9µM | – | –
Cc1ccsc1/C=N/Nc1ccc(F)cc1F | ? | · | 12µM | 2.2µM | ·
Cn1cnc([N+](=O)[O-])c1Sc1nc(N)nc2c1ncn2[C@H]1C[C@H](O)[C@@H](CO)O1 | · | –[7.66 µM] | · | · | –[9.22 µM]
COc1c(Cl)cccc1-c1cn2ccccc2n1 | 0.79µM | · | 0.54µM | 1.3µM | ·
Cc1cc2nc(N)sc2cc1C | · | – | 9.5µM | · | ?
COC(=O)c1ccccc1NC(=O)CN1C(=O)COc2ccc(Cl)cc21 | · | · | – | · | –
COc1ccccc1N1C(=O)c2ccc(C(=O)Nc3ccc(C(=O)O)cc3)cc2C1=O | – | · | 26.9µM | – | ·
CCOC(=O)C1CCN(c2cc3c(cc2NC(=O)c2ccc(Cl)cc2)n(C)c(=O)n3C)CC1 | · | · | – | · | –
COc1ccc2c(c1)C(c1ccc([N+](=O)[O-])cc1)=NNC(c1ccco1)=N2 | – | – | 13µM | – | –
CC1CSc2ccccc2NC1=S (centres undefined) | – | – | – | – | –
